In PubChem BioAssay:
Calls of active or inactive are those of the source. Unless noted, the rule behind the calls is not given here.

Legend:
[1] = test system: XIP peptide (Xip251-270) binding; experiment: XIP fragment 251-270 binding compounds – biochemical, small-molecule microarray, fluorescence 635/667 nm, 0.1 µg/mL protein, primary screen (AID 1182); details: fluorescent protein binding, 635 nm, higher = more signal, called active from +8 up or from −8 down
XIP peptide (Xip251-270) = experiment: compounds binding XIP fragment 251-270 – biochemical, small-molecule microarray, fluorescence 635/667 nm, 0.5 µg/mL protein, primary screen (AID 1183); details: fluorescence 635 nm, higher = more signal
[2] = blood-stage malaria parasite viability loss – strain 3D7, DAPI fluorescence, 100 nL, primary screen (AID 1184);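 note: parasites grown inside human red blood cells in medium with human serum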; details: P. falciparum 3D7 growth, 3 d, higher = more signal
[3] = target: Homeobox protein Hox-A13 (Mus musculus) (UniProt Q62424); experiment: disruptors of Hoxa13 oligonucleotide interaction – biochemical, fluorescence polarization, labeled oligonucleotide, primary screen (AID 1185); details: Hoxa13:DNA binding, 15 min, higher = more signal, called active from +8 up or from −8 down
Chain of Homeobox protein Hox-A13 (Mus musculus) (Q62424 whole entry, looked up): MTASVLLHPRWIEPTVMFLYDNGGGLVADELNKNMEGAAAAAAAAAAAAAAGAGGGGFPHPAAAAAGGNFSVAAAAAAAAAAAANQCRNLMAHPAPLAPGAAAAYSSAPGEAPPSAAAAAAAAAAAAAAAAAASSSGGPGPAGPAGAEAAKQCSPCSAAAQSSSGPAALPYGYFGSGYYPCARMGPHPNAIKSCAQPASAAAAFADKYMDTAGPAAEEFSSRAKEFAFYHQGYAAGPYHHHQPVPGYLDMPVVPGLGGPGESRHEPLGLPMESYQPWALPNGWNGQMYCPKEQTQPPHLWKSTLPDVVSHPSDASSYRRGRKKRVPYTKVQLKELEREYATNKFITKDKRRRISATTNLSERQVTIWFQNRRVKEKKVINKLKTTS

[4] = blockers of DNA damage checkpoint Chk1 activation – imaging, HeLa, hydroxyurea, phospho-Chk1 antibody, percent positive cells, primary screen (AID 1186); details: hydroxyurea-induced phospho-Chk1 immunofluorescence imaging, higher = more signal
[5] = blockers of DNA damage checkpoint Chk1 activation – imaging, HeLa, hydroxyurea, phospho-Chk1 nuclear intensity, primary screen (AID 1187); details: hydroxyurea-induced phospho-Chk1 immunofluorescence imaging, higher = more signal

Row | SMILES | composite z-score [1] | composite z-score (XIP peptide (Xip251-270)) | z-score [2] | z-score [3] | z-score [4] | z-score [5]
1 | O=C1O[C@H](c2ccccc2)[C@H](c2ccccc2)N2[C@H]1[C@@H](C(=O)N1CCCCCCC1)[C@]1(C(=O)Nc3ccc(C#CCCO)cc31)[C@H]2c1ccc(OCCO)cc1 | 5.42 (inactive) | 0.963 | -1.98 | -8.67 (active) | -0.141 (inactive) | -0.203 (inactive)
2 | C=C[C@@H](O)[C@H]1CC(c2ccccc2)=NO1 | 0.465 (inactive) | -0.299 | 0.99 | -0.345 (inactive) | -0.386 (inactive) | -0.573 (inactive)
3 | [N-]=[N+]=Nc1ccccc1[C@H]1OC(c2ccc(OCCCO)cc2)=N[C@@]1(Cc1ccccc1)C(=O)NCc1ccccc1 | 1.39 (inactive) | 0.596 | -2.24 | -2.71 (inactive) | -0.684 (inactive) | -0.5 (inactive)
4 | COC(=O)c1c(CC[C@@H](CO)NC(=O)N[C@@H](C)Cn2cc(C3(O)CCCC3)nn2)oc(C(C)=O)c1C(=O)OC | -0.0616 (inactive) | 0.407 | -2.04 | -1.93 (inactive) | 1.1 (inactive) | 0.929 (inactive)
5 | Cc1ccc(S[C@]2(C(=O)O)CC(=O)N(C3CCCCC3)[C@@H]2c2ccc(CO)cc2)cc1 | 1.15 (inactive) | 0.929 | 0.756 | -3.31 (inactive) | -0.643 (inactive) | -0.583 (inactive)
6 | CCCCC(O)C1C=CC2C(=O)N(Cc3ccccc3)C(=O)C2N1n1cnnc1 (stereo not given) | 0.506 (inactive) | 0.856 | -1.33 | -1.62 (inactive) | 0.737 (inactive) | 0.0163 (inactive)
7 | CN1C(=O)C2C=CC(C(O)c3ccc(F)cc3)N(N3CCCCC3)C2C1=O (stereo not given) | 0.612 (inactive) | -0.635 | -0.0184 | -7.46 (inactive) | 0.64 (inactive) | -0.206 (inactive)
8 | COC(=O)[C@@]1(Cc2ccc(F)cc2)[C@H]2c3cc(C(=O)N(C)C)n(Cc4ccc(C)c(F)c4F)c3C[C@H]2CN1C(=O)c1ccccc1 | 0.365 (inactive) | -0.0688 | -1.13 | -4.74 (inactive) | -0.014 (inactive) | -0.193 (inactive)
9 | CO[C@H]1O[C@H](CO)[C@@H](OC(=O)c2ccc(Br)cc2)[C@@H]2OC(=O)[C@H](Cc3cccc(Br)c3)C/C=C/C[C@@H](Cc3cccc(Br)c3)C(=O)O[C@@H]12 | 1.69 (inactive) | 0.675 | -0.706 | -2.82 (inactive) | 0.373 (inactive) | 0.574 (inactive)
10 | Cc1cc(C)c(C(O)C2C=CC3C(=O)N(c4ccccc4)C(=O)C3N2Nc2ccccc2)c(C)c1 (stereo not given) | 0.733 (inactive) | 0.79 | -0.0689 | -3.33 (inactive) | 0.826 (inactive) | 0.41 (inactive)
11 | COCCCNC(=O)[C@]1(Cc2ccccc2)N=C(c2ccc(OCCCO)cc2)O[C@@H]1c1ccccc1N=[N+]=[N-] | 0.829 (inactive) | 0.576 | -2.7 | -4.42 (inactive) | -1.82 (inactive) | -6.65 (inactive)
12 | C=CC[C@]1(C(=O)NCC(O)CO)N=C(c2ccc(OCCCO)cc2)O[C@H]1c1ccccc1N=[N+]=[N-] (stereo not given in full) | 2.54 (inactive) | 0.159 | -2.3 | -3.71 (inactive) | -0.353 (inactive) | -0.236 (inactive)
13 | O=c1c2ccc(Br)cc2nc(-c2ccccc2)n1Cc1cccc(O)c1 | 0.0521 (inactive) | 0.748 | -0.772 | -3.01 (inactive) | -0.005 (inactive) | -0.24 (inactive)
14 | [N-]=[N+]=Nc1ccccc1[C@@H]1OC(c2ccc(OCCCO)cc2)=N[C@]1(CCS(=O)(=O)c1ccccc1)C(=O)NCc1ccccc1 | 1.44 (inactive) | 0.629 | -2.27 | -1.05 (inactive) | -0.228 (inactive) | -0.184 (inactive)
15 | COC(=O)[C@@]1(Cc2ccc(F)cc2)[C@@H]2[C@@H](CC(=O)[C@H]2CC(=O)C(=O)N2CCCC2)CN1C(=O)c1ccccc1 | 0.112 (inactive) | 0.663 | -1.44 | -2.66 (inactive) | 0.853 (inactive) | 1.01 (inactive)
16 | O=C1C2C=CC(C(O)c3ccc(Br)cc3)N(Nc3ccccc3)C2C(=O)N1c1ccccc1 (stereo not given) | 0.65 (inactive) | 0.324 | -0.18 | -3.62 (inactive) | 0.348 (inactive) | 0.453 (inactive)
17 | O=C(NCc1ccccc1)[C@]1(Cc2ccccc2)N=C(c2ccc(OCCCO)cc2)O[C@@H]1c1ccccc1 | 0.0268 (inactive) | 0.117 | -2.18 | -2.75 (inactive) | -0.875 (inactive) | -1.17 (inactive)
18 | CCCC[C@@H](O)C1=C(COc2ccccc2)Cn2c(=O)n(-c3ccccc3)c(=O)n2[C@H]1CO | 1.52 (inactive) | 0.628 | -0.471 | -6.48 (inactive) | -0.532 (inactive) | 0.347 (inactive)

Row | SMILES | composite z-score [1] | composite z-score (XIP peptide (Xip251-270)) | z-score [2] | z-score [3] | z-score [4] | z-score [5]
19 | CCOc1cc(C(O)C2C=CC3C(=O)NC(=O)C3N2Nc2ccccn2)ccc1O (stereo not given) | 0.113 (inactive) | 0.0151 | -0.296 | -0.998 (inactive) | 0.861 (inactive) | 0.746 (inactive)
20 | COCC1=C([C@H](O)CCc2ccccc2)[C@H](CO)[C@@H]2C(=O)N(C)C(=O)[C@@H]2C1 | -0.328 (inactive) | 0.104 | -0.119 | -6.06 (inactive) | -0.32 (inactive) | -0.523 (inactive)
21 | CN(C)CCCCCCNC(=O)[C@@H]1C[C@@H]2C(=O)NCC(=O)N2[C@@H]1c1ccc(O)cc1 | 1.82 (inactive) | 0.935 | -0.107 | -1.63 (inactive) | -0.425 (inactive) | -0.297 (inactive)
22 | COc1ccc(C(=O)Nc2ccc(CN3C(=O)[C@]4(O[C@H](CCn5cc([C@H](O)c6ccccc6)nn5)[C@@H]([Si](C)(C)c5ccc(OC)cc5)[C@@H]4C)c4ccccc43)cc2)cc1 | -0.211 (inactive) | -0.0268 | -2.7 | 0.564 (inactive) | 0.107 (inactive) | 0.168 (inactive)
23 | COCC(=C=CC[C@@H](O)c1ccccc1OCCO)C[C@@H](O)c1ccccn1 | 0.416 (inactive) | 0.76 | -0.991 | -6.18 (inactive) | 0.413 (inactive) | 0.289 (inactive)
24 | COC(=O)[C@@]1(Cc2ccc(OC)cc2)[C@H]2c3cc(C(=O)N4CCCC4)n(CCc4ccc(O)c(OC)c4)c3C[C@H]2CN1C(=O)c1ccccc1 | 0.739 (inactive) | -0.506 | -0.37 | -4.35 (inactive) | 0.219 (inactive) | 0.0055 (inactive)
25 | COC(=O)[C@]1(Cc2ccccc2CN=[N+]=[N-])N=C(c2ccc(OCCCO)cc2)O[C@@H]1c1ccccc1 | 0.0835 (inactive) | 0.534 | -2.17 | -4.62 (inactive) | -0.346 (inactive) | -0.91 (inactive)
26 | C=C(C)[C@@H]1CC=C(C(O)C2C=CC3C(=O)N(C4CCCCC4)C(=O)C3N2Nc2ccc(OC)cc2)CC1 (stereo not given in full) | 0.376 (inactive) | 0.505 | -0.409 | -3.47 (inactive) | -0.385 (inactive) | -0.393 (inactive)
27 | COC(=O)[C@@]1(Cc2ccc(F)cc2)[C@H]2c3cc(C(=O)N4CCCC4)n(Cc4ccccc4)c3C[C@H]2CN1C(=O)c1ccccc1 | 0.0584 (inactive) | 0.703 | -0.443 | -3.98 (inactive) | -0.0167 (inactive) | 0.0304 (inactive)
28 | O=C1NC(=O)C2C1C=CC(C(O)CCc1ccccc1)N2Nc1ccccn1 (stereo not given) | 0.415 (inactive) | 0.932 | 0.581 | -0.354 (inactive) | -0.181 (inactive) | -0.426 (inactive)
29 | C=C(COC)C(=O)CC[C@H](OC(=O)c1ccccc1-c1ccccc1C(=O)O)c1ccc(OCCO)cc1 | 0.0817 (inactive) | 0.264 | -1.84 | -5.78 (inactive) | -0.33 (inactive) | -0.537 (inactive)
30 | C[C@]12C(=O)N(CCCCCO)[C@@H]3C(=O)N(c4ccc(Cl)cc4)CC=CC31O[C@@H]1/C=C\CCCOC(=O)C12 (stereo not given in full) | 0.951 (inactive) | 0.0211 | 1.77 | -4.29 (inactive) | 0.0276 (inactive) | 0.596 (inactive)
31 | COC(=O)c1ccc(OC)c(/C=C\CC(CCc2ccccc2)OC(C)=O)c1 (stereo not given) | -0.521 (inactive) | -0.187 | 0.522 | -1.15 (inactive) | 0.177 (inactive) | 0.453 (inactive)
32 | CCCCCCCCCCC(O)C1C=CC2C(=O)NC(=O)C2N1Nc1ccccn1 (stereo not given) | -0.0785 (inactive) | -0.0706 | 1.05 | -2.89 (inactive) | 0.764 (inactive) | 0.554 (inactive)
33 | CC(C)[Si](C#C[Si](C(C)C)(C(C)C)C(C)C)(O[C@H](C)c1cn(Cc2cccc(Cl)c2)nn1)C(C)C | -0.109 (inactive) | -0.0612 | 0.293 | 0.702 (inactive) | 0.0695 (inactive) | 0.153 (inactive)
34 | O=C(O)[C@]1(CCS(=O)(=O)c2ccccc2)N=C(c2ccc(OCCCO)cc2)O[C@@H]1c1ccccc1 | 0.744 (inactive) | -0.374 | -0.212 | -4.32 (inactive) | -0.178 (inactive) | 0.06 (inactive)
35 | C[N+](C)(C)CCCCCCNC(=O)[C@@H]1C[C@@H]2C(=O)NCC(=O)N2[C@@H]1c1cccc(OCCO)c1 | 0.525 (inactive) | 0.421 | -0.848 | -4.4 (inactive) | -0.177 (inactive) | -0.261 (inactive)
